According to PubChem BioAssay (Tox21):
Values joined by “and” are separate entries in the source; they are usually repeats but may differ in a detail not shown here. Equal values may be shown once. Results filed as inconclusive are left out. Where a call stands in place of a potency, no number is given. Active and inactive are the calls of the source. Unless noted, the call rests on the fitted dose curve; in most records, active means well fitted curve in the direction sought with a large enough effect in the repeat runs; inconclusive means weak or mixed curves; inactive means no such curve, though single readings can be large; an effect the other way counts as inactive or inconclusive.

Key:
[1] = qHTS assay for small molecule agonists of the p53 signaling pathway (AID 651631; calls by dose curve; further: nearly all actives have a fitted effect of over 15% in size; further: potency means the concentration at half of the fitted maximal effect)
How it was run: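 Readout was fluorescence from the LiveBLAzer FRET substrate, applied for 2 h at room temperature after 16 h compound exposure at 37 °C. Cells were the p53RE-bla HCT-116 line, with beta-lactamase driven by p53 response elements.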

[2] = qHTS assay for small molecules that induce genotoxicity in human embryonic kidney cells expressing luciferase-tagged ATAD5 (AID 651632); further: nearly all actives have a fitted effect of over 15% in size
How it was run: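 DMSO vehicle served as the control. HEK293T reporter cells, 16 hr at 37C, then 30 min Amplite at room temperature; ATAD5 induction is measured as luciferase activity.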

[3] = qHTS assay for small molecule agonists of the p53 signaling pathway - cell viability (AID 651633; calls by dose curve; further: nearly all actives have a fitted effect of over 30% in size; further: potency means the concentration at half of the fitted maximal effect)
How it was run: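 p53RE-bla cells were treated with compound for 16 hours at 37 C. Cytotoxicity was then measured as CellTiter-Glo luminescence after 30 min at room temperature.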

[4] = qHTS assay for small molecules that induce genotoxicity in human embryonic kidney cells expressing luciferase-tagged ATAD5 - cell viability (AID 651634; calls by dose curve; further: nearly all actives have a fitted effect of over 25% in size)
How it was run: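 Here HEK293T cells with the ATAD5 luciferase reporter are incubated with test compounds for 15.5 hr, and cytotoxicity is then gauged by measuring protease activity in live cells using fluorescence.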

[5] = qHTS assay for small molecule disruptors of the mitochondrial membrane potential - cell viability (AID 720634; calls by dose curve; further: nearly all actives have a fitted effect of over 20% in size; further: potency means the concentration at half of the fitted maximal effect)
How it was run: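 Viability of HepG2 cells is scored from ATP content by luminescence; cells are exposed to compound for 1 hr at 37 C and 5% CO2, then dosed with m-MPI dye before the CellTiter-Glo reagent.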

[6] = qHTS assay to test for compound auto fluorescence at 590 nm (red) in HepG2 cells (AID 720674)
How it was run: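 HepG2 cells, 2,000 per well in MEM with 10% FBS, attached overnight at 37 C, then got 23 nL compound or DMSO. After 1 hr at 37 C, 5% CO2, red fluorescence was read at 540/590 nm against Rose Bengal sodium as reference.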

[7] = qHTS assay to test for compound auto fluorescence at 535 nm (green) in HepG2 cells (AID 720675)
[8] = qHTS assay to test for compound auto fluorescence at 460 nm (blue) in HEK293 cells (AID 720678)
How it was run: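 Measured: blue fluorescence (Ex 405/Em 460 nm) of compound-treated HEK293 cells, incubated overnight at 37C with 5% CO2 and scaled to triamterene equivalents.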

[9] = qHTS assay to test for compound auto fluorescence at 590 nm (red) in HEK293 cells (AID 720679)
How it was run: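 Using HEK293 cells at 2,000 per well, the screen added 23 nL of each compound after cell attachment and incubated overnight (37C, 5% CO2). The plate reader then captured red-label fluorescence, Ex/Em 540/590nm.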

[10] = qHTS assay to test for compound auto fluorescence at 460 nm (blue) in HEK293 cell free culture (AID 720681)
How it was run: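 Compounds were added to cell-free DMEM with 10% FBS and fluorescence read directly. The blue channel used 405 nm excitation and 460 nm emission, with triamterene as the reference fluorophore.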

[11] = qHTS assay to test for compound auto fluorescence at 535 nm (green) in HEK293 cell free culture (AID 720682)
How it was run: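 Compounds were pin-transferred into cell-free DMEM with 10% FBS, and green fluorescence was read at excitation 485 nm and emission 535 nm. Intensities were expressed as fluorescein-equivalent values.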

[12] = qHTS assay to test for compound auto fluorescence at 590 nm (red) in HEK293 cell free culture (AID 720683)
How it was run: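 Cell-free wells of DMEM with 10% FBS received compound, and intrinsic fluorescence was read at excitation/emission 540/590 nm. Values expressed as equivalence to Rose Bengal sodium.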

[13] = qHTS assay to test for compound auto fluorescence at 590 nm (red) in HepG2 cell free culture (AID 720684)
How it was run: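 Auto fluorescence equivalency versus Rose Bengal sodium, red channel Ex/Em 540/590 nm; compounds in cell-free MEM/10% FBS; DMSO vehicle control.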

[14] = qHTS assay to test for compound auto fluorescence at 460 nm (blue) in HepG2 cell free culture (AID 720685)
How it was run: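 Cell-free plates of MEM plus 10% FBS received 23 nL compound or DMSO vehicle; blue-channel (405/460 nm) intensity scored against triamterene as reference fluorophore.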

[15] = qHTS assay to test for compound auto fluorescence at 535 nm (green) in HepG2 cell free culture (AID 720686)
[16] = qHTS assay to test for compound auto fluorescence at 460 nm (blue) in HepG2 cells (AID 720687)
How it was run: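 HepG2 cells in MEM with 10% FBS, attached overnight at 37 C, were exposed to compound or DMSO for 1 hr at 37 C, 5% CO2. Blue fluorescence was read at 405/460 nm, with triamterene as reference fluorophore.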

[17] = biological target: Glucocorticoid receptor (Homo sapiens) (UniProt P04150); experiment: qHTS assay to identify small molecule agonists of the glucocorticoid receptor (GR) signaling pathway (AID 720691; active means well fitted activation curve with a large enough effect in the signal ratio in the repeat runs, not every such curve was filed as active; the % refers to the signal ratio)
Chain of Glucocorticoid receptor (Homo sapiens) (P04150 whole entry, looked up): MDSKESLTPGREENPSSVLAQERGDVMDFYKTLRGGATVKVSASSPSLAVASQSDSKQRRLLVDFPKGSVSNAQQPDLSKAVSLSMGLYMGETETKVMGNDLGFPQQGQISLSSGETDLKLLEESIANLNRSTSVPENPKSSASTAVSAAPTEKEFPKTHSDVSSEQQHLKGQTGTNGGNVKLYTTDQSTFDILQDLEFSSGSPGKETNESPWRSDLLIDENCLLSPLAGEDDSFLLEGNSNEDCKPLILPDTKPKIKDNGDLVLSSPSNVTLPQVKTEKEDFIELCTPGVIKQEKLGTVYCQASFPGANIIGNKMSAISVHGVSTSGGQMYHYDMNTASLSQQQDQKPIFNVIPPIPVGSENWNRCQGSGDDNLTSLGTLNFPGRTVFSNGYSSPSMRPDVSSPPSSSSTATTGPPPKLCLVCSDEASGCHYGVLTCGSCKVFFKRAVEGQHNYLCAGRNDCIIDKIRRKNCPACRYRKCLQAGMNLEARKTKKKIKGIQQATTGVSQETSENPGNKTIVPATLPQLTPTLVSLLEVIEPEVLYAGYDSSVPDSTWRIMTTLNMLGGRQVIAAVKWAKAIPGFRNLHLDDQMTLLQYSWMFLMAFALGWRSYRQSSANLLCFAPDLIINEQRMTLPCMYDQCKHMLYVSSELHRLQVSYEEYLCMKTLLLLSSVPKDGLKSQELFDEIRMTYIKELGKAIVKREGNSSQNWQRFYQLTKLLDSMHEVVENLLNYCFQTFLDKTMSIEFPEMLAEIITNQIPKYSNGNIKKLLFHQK
How it was run: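 Compounds in DMSO, alongside positive controls, were added to GR-bla HeLa reporter cells and incubated 18 h at 37 C; GRE-driven beta-lactamase was detected by fluorescence after 2 h with FRET substrate at room temperature.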

[18] = biological target: Glucocorticoid receptor (Homo sapiens) (UniProt P04150); experiment: qHTS assay to identify small molecule antagonists of the glucocorticoid receptor (GR) signaling pathway (AID 720692; active means well fitted inhibition curve with a large enough effect in the signal ratio in the repeat runs, not every such curve was filed as active; the % refers to the signal ratio)
How it was run: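 In a 1536-well cell format, compounds were added 4 h after seeding GR-bla HeLa cells, together with dexamethasone at 5 nM final; reporter activity was measured by FRET-substrate fluorescence following 18 h at 37 C.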

[19] = qHTS assay to test for compound auto fluorescence at 535 nm (green) in HEK293 cells (AID 720680)
[20] = qHTS assay for small molecule disruptors of the mitochondrial membrane potential (AID 720635); further: potency means the concentration at half of the fitted maximal effect
How it was run: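 HepG2 cells exposed to compound 1 hr at 37C, then Mito-MPS dye 30 min. Ratio read of aggregate (540/590 nm) versus monomer (490/535 nm) fluorescence.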

| SMILES | Potency [1] | Potency [2] | Potency [3] | Potency [4] | Potency [5] | outcome [6] | outcome [7] | outcome [8] | outcome [9] | outcome [10] | outcome [11] | outcome [12] | outcome [13] | outcome [14] | outcome [15] | outcome [16] | Potency [17] | Potency [18] | outcome [19] | Potency [20] |
| --- | --- | --- | --- | --- | --- | --- | --- | --- | --- | --- | --- | --- | --- | --- | --- | --- | --- | --- | --- | --- |
| Clc1ccc2ccccc2c1 | inactive | inactive | inactive | inactive | inactive | inactive | inactive | inactive | inactive | inactive | inactive | inactive | inactive | inactive | inactive | inactive | inactive | inactive |  |  |
| CCCSP(=S)(OCC)Oc1ccc(SC)cc1 (stereo unspecified) | inactive | inactive | inactive | inactive |  | inactive | inactive | inactive | inactive | inactive | inactive | inactive | inactive | inactive | inactive | inactive |  |  | inactive |  |
| CCCCNC(=O)OCC#CI | 68.6 µM (active) | inactive | 60.8 µM (active) |  | 8.59 µM (active) and 27.3 µM (active) | inactive | inactive | inactive | inactive | inactive | inactive | inactive | inactive | inactive | inactive | inactive |  |  | inactive | 4.31 µM (active) and 6.86 µM (active) |
| CC(C)c1ccc(OP(=O)(Oc2ccc(C(C)C)cc2)Oc2ccc(C(C)C)cc2)cc1 | inactive | inactive | inactive | inactive |  | inactive | inactive | inactive | inactive |  | inactive | inactive | inactive | inactive | inactive | inactive | inactive |  | inactive |  |
| SCc1ccccc1 | inactive | inactive | inactive | inactive | inactive | inactive | inactive | inactive | inactive | inactive | inactive | inactive | inactive | inactive | inactive | inactive | inactive |  |  |  |
| NC(=O)CF | inactive | inactive | inactive |  | inactive | inactive | inactive | inactive | inactive | inactive | inactive | inactive | inactive | inactive | inactive |  |  | inactive | inactive | inactive |
| CCOP(=S)(OCC)SCSc1cc(Cl)ccc1Cl | inactive | inactive | inactive | inactive | inactive | inactive | inactive | inactive | inactive | inactive | inactive | inactive | inactive | inactive | inactive | inactive | inactive |  |  |  |
| CC(C)CCON=O | inactive | inactive | inactive | inactive | inactive | inactive | inactive |  | inactive | inactive | inactive | inactive | inactive | inactive | inactive | inactive | inactive | inactive | inactive |  |
| CC(O)CN1CCN(CC(=O)[O-])CCN(CC(=O)[O-])CCN(CC(=O)[O-])CC1.[Gd+3] (stereo unspecified) | inactive | inactive | inactive |  | inactive | inactive | inactive | inactive | inactive | inactive | inactive | inactive | inactive | inactive | inactive |  | inactive | inactive |  | inactive |
| O=C(Cc1ccccc1)OCCc1ccccc1 | inactive | inactive | inactive | inactive | inactive | inactive | inactive | inactive | inactive | inactive | inactive | inactive | inactive | inactive | inactive | inactive | inactive | inactive |  |  |
| N#CC(C#N)=C(C#N)C#N | inactive | inactive | inactive | inactive | inactive | inactive | inactive | inactive | inactive | inactive | inactive | inactive | inactive | inactive | inactive |  | inactive | inactive |  |  |
| CCOP(=S)(S)OCC | inactive | inactive | inactive | inactive | inactive | inactive | inactive | inactive | inactive |  | inactive | inactive | inactive | inactive | inactive | inactive | inactive | inactive | inactive |  |
| C1CCNCC1 | inactive | inactive | inactive |  | inactive | inactive | inactive | inactive | inactive | inactive | inactive | inactive | inactive | inactive | inactive | inactive |  |  |  | inactive |
| CCN(C(C)=O)c1cccc(-c2ccnc3c(C#N)cnn23)c1 | inactive | inactive | inactive | inactive | inactive | inactive | inactive | inactive | inactive |  | inactive | inactive | inactive | inactive | inactive | inactive |  |  | inactive |  |
| NC(=S)c1c(Cl)cccc1Cl | inactive |  | inactive |  | inactive | inactive | inactive | inactive | inactive |  | inactive | inactive | inactive | inactive | inactive | inactive | inactive | inactive | inactive | inactive |
| CCCC[P+](CC)(CCCC)CCCC (tested in a mixture with another compound) | inactive | inactive |  | inactive | inactive | inactive | inactive |  | inactive |  | inactive | inactive | inactive | inactive | inactive | inactive |  |  |  |  |
| C=CCOCC1CO1 (stereo unspecified) | inactive | inactive |  |  |  | inactive | inactive | inactive | inactive |  | inactive | inactive | inactive | inactive | inactive | inactive |  |  | inactive |  |
